PubChem BioAssay (EPA / NIEHS)
Results filed as inconclusive are left out. Active and inactive are the calls of the source. The calls were made as follows: active = hit-call score of the fitted dose curve at least 0.9, where 1 is the maximum; inconclusive = response in the unintended direction; inactive = score below 0.9.

Experiments:
[1] = ACEA_AR_agonist_AUC_viability: ACEA Biosciences xCELLigence Real-Time Cell Analysis on Androgen Receptor Agonism for Viability (AID 2283775);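 as to AC50: viability read 80 hours after compound addition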
How it was run: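 Real-time impedance tracking of 22Rv1 growth, readings every 5 min for 5 h then hourly; area-under-curve viability endpoint at 80 hours, relative to DMSO. Compounds at eight concentrations, 1:4 steps, top 100 uM, n = 2.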

[2] = ACEA_AR_antagonist_AUC_viability: ACEA Biosciences xCELLigence Real-Time Cell Analysis on Androgen Receptor Antagonism for Viability (AID 2283776);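 also: hits lower the growth signal relative to DMSO meaning cytotoxicity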
How it was run: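 Viability endpoint from label-free cell-index monitoring: 22Rv1 cultures treated with an eight-point 1:4 dilution series starting at 100 uM final, AUC at 80 h fitted against DMSO.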

[3] = ACEA_ER_AUC_viability: ACEA Biosciences xCELLigence Real-Time Cell Analysis on Estrogen Receptor Agonism for Viability (AID 2283782);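 also: continuous compound exposure with impedance area under curve over 80 h; hit means loss of impedance signal meaning reduced cell growth or viability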
How it was run: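 T-47D; phenol red-free RPMI1640 + 10% CS-FBS; 8 conc., 1:4 serial, max 100 uM final, ≤0.5% DMSO; n = 2; continuous exposure; impedance monitored to 80 h post-dose; AUC vs DMSO.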

[4] = biological target: AR (gene 367) (UniProt P10275); test: ACEA_AR_agonist_80hr: ACEA Biosciences xCELLigence Real-Time Cell Analysis on Androgen Receptor Agonism for Proliferation (AID 2283783);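 also: hits increase impedance growth signal above DMSO baseline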
Experimental: ACEA_AR_agonist is a cell-based, single-readout assay that uses 22Rv1, a human prostate cancer cell line, with measurements taken at 80 hours after chemical dosing in a 384-well plate, although TO5 and TO6 (mc0.srcf) used a 96-well plate. Differences in plate size can be ignored given data normalization.ACEA_AR_agonist_80hr is one of two assay component(s) measured or calculated from the ACEA_AR assay. It is designed to make measurements of real-time cell-growth kinetics, a form of growth reporter, as detected with electrical impedance signals by Real-Time Cell Electrode Sensor (RT-CES) technology.Data from the assay component ACEA_AR_agonist_80hr was analyzed in the positive analysis fitting direction relative to DMSO as the negative control and baseline of activity. Using a type of growth reporter, measures of the cells for gain-of-signal activity can be used to understand the signaling at the pathway-level as they relate to the geneAR Furthermore, this assay endpoint can be referred to as a primary readout, because this assay has produced multiple assay endpoints where this one serves a signaling function. To generalize the intended target to other relatable targets, this assay endpoint is annotated to the nuclear receptor intended target family, where the subfamily is steroidal.
The xCELLigence system Multi-E-Plate stations were used to measure the time-dependent response to chemicals. Each compound was tested in an eight-point, 1:4 serial dilution series starting at a maximum final concentration of 100 uM. A maximum starting concentration of 0.5% DMSO was present in the 100 uM chemical samples and was diluted along with the test article dilution series. The screen was performed in biological duplicate using two separate, 96-well, E-Plates 96 for each dilution series (n = 2). Positive controls (MG132 and testosterone) and a negative control (assay media) were tested in quadruplicate on each testing plate. […] Reference compounds were tested with 8 concentrations with 1:5 serial dilutions. All screening was carried out by ACEA Biosciences, Inc. (San Diego, CA). 22Rv1 cells purchased from ATCC were maintained in media supplemented with 10% fetal bovine serum (FBS). Before screening, 22Rv1 cells were preconditioned in assay medium. Cells were then detached and seeded in E-Plates 96 in assay medium. After overnight monitoring of growth once every hour, compounds were added to […] cells and remained in the medium until the end of the experiment. Cellular responses were then recorded once every 5 min for the first 5 h, and once every hour for an additional 100 h.

[5] = system: frog Estrogen Receptor (ESR1), gene 398734; test: ATG_frER1_XSP1: Attagene TRANS-FACTORIAL Multi-Species (XSP1) HepG2 Assay for frog Estrogen Receptor (ESR1) (AID 2283777)
How it was run: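 Human hepatoma HepG2 cells carried transiently transfected multiplexed Gal4-driven reporters and were exposed to test chemicals for 24 hours. Transcripts were quantified by fluorescent RT-PCR with capillary electrophoresis, referenced to DMSO.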

[6] = system: zebrafish Estrogen Receptor (ESR2A), gene 317734; test: ATG_zfER2a_XSP1: Attagene TRANS-FACTORIAL Multi-Species (XSP1) HepG2 Assay for zebrafish Estrogen Receptor (ESR2A) (AID 2283778)
How it was run: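 Cells were transfected, dosed for 24 h, then total RNA was isolated. After oligo(dT) reverse transcription, reporter sequences were amplified, FAM-labelled by primer extension, digested with HpaI and sized by capillary electrophoresis; DMSO served as baseline.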

[7] = biological target: chicken Estrogen Receptor (ESR1), ESR1 (gene 396099) (UniProt P06212); test: ATG_chERa_XSP1: Attagene TRANS-FACTORIAL Multi-Species (XSP1) HepG2 Assay for chicken Estrogen Receptor (ESR1) (AID 2283779)
How it was run: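 Human liver HepG2, transient MRTU transfection (NR-Gal4 chimeras, GAL4-UAS reporters); 24 h compound exposure; 3 nM 6-alpha-fluorotestosterone in medium. Total RNA → RT-PCR → 6-FAM primer extension → HpaI → CE. Positive direction vs DMSO baseline.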

[8] = system: turtle Estrogen Receptor (ESR1), gene 101933533; test: ATG_trERa_XSP1: Attagene TRANS-FACTORIAL Multi-Species (XSP1) HepG2 Assay for turtle Estrogen Receptor (ESR1) (AID 2283781)
How it was run: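 Activity was taken as gain of reporter transcript over DMSO controls. HepG2 cells carrying GAL4-UAS-driven reporters were exposed for 24 h before RNA was extracted and reporter sequences were measured by fluorescence after capillary separation.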

Sequence of AR (gene 367) (P10275 whole entry, looked up): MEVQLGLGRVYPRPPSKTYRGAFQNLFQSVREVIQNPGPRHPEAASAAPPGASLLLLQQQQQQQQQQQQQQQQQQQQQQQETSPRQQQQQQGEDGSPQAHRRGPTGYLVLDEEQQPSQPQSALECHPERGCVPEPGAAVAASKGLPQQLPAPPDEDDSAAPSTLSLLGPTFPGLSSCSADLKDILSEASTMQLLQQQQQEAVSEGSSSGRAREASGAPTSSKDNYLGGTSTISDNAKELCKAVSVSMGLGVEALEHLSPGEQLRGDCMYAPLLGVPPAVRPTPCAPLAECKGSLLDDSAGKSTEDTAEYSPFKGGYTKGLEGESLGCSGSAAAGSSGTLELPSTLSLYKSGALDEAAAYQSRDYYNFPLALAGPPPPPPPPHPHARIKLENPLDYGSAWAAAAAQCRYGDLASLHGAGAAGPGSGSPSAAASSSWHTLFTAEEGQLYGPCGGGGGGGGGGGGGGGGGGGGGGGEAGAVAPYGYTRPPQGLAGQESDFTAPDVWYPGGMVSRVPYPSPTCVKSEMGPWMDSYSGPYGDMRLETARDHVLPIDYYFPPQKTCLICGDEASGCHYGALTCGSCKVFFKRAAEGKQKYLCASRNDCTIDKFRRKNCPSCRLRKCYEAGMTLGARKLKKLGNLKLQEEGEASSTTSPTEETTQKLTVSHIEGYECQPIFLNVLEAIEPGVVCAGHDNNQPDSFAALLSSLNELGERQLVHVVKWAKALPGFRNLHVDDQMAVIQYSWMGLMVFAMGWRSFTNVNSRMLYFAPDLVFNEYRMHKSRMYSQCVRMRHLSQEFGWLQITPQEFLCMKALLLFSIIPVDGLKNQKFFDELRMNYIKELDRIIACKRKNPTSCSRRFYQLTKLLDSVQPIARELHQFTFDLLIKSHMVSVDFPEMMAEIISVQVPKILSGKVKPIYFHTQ
Sequence of chicken Estrogen Receptor (ESR1), ESR1 (gene 396099) (P06212 whole entry, looked up, the tested form may be a part): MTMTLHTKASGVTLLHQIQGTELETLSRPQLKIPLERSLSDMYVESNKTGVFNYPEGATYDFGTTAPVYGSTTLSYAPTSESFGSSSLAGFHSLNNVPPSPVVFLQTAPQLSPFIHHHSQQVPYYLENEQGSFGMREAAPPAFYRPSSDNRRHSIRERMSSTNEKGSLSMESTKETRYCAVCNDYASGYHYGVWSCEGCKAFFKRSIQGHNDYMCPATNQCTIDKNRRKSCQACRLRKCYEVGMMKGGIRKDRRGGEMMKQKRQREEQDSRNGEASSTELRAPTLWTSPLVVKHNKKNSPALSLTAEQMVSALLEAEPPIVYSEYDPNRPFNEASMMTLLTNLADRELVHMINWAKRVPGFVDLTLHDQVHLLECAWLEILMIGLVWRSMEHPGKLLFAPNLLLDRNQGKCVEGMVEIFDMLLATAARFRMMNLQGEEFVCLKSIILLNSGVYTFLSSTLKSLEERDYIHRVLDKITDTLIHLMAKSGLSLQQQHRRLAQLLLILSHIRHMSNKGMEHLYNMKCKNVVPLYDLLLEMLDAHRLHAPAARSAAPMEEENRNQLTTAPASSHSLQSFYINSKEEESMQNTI

SMILES: Nc1cc(Cl)cc(C(=O)O)c1Cl
- outcome [1]: inactive
- outcome [2]: inactive
- outcome [3]: inactive

SMILES: OCCOCCO
- outcome [2]: inactive

SMILES: CS(=O)(=O)NC(=O)c1cc(Oc2ccc(C(F)(F)F)cc2Cl)ccc1[N+](=O)[O-]
- outcome [2]: inactive
- outcome [3]: inactive

SMILES: Cc1cccc(N)c1N
- outcome [2]: inactive
- outcome [3]: inactive

SMILES: c1ccc2c(c1)-c1cccc3cccc-2c13
- AC50 [2]: 8.92 µM (active)
- outcome [3]: inactive

SMILES: N#CC(Br)Br
- outcome [2]: inactive

SMILES: ClC1=C(Cl)[C@]2(Cl)[C@H]3[C@H]([C@@H]4C=C[C@H]3C4)[C@@]1(Cl)C2(Cl)Cl
- AC50 [1]: 18.1 µM (active)
- AC50 [2]: 18.1 µM (active)
- AC50 [3]: 74.5 µM (active)

SMILES: O=C(Nc1ccccc1)c1ccccc1I
- outcome [1]: inactive
- outcome [2]: inactive
- outcome [3]: inactive

SMILES: CCNS(=O)(=O)C(F)(F)C(F)(F)C(F)(F)C(F)(F)C(F)(F)C(F)(F)C(F)(F)C(F)(F)F
- outcome [2]: inactive
- AC50 [4]: 48.2 µM (active)

SMILES: CCOC(=O)[C@]1(c2ccccc2)Oc2ccccc2[C@@H]1N
- AC50 [1]: 69.4 µM (active)
- AC50 [2]: 65 µM (active)
- outcome [3]: inactive

SMILES: COC(=O)Nc1nc2ccccc2[nH]1
- AC50 [1]: 50 µM (active)
- AC50 [2]: 17 µM (active)
- AC50 [3]: 16.5 µM (active)
- outcome [4]: inactive

SMILES: c1ccc(NNc2ccccc2)cc1
- outcome [3]: inactive

SMILES: C[C@]12C=CC3=C4CCC(=O)C=C4CC[C@H]3[C@@H]1CC[C@@H]2O
- outcome [2]: inactive
- outcome [5]: inactive
- outcome [6]: inactive
- outcome [7]: inactive
- outcome [8]: inactive
- AC50 [4]: 0.000293 µM (active)

SMILES: C1=Cc2cccc3cccc1c23
- outcome [2]: inactive
- outcome [3]: inactive

SMILES: ClC1=C(Cl)C2(Cl)C3C(Cl)C=CC3C1(Cl)C2(Cl)Cl (stereo not given)
- AC50 [1]: 25 µM (active)
- AC50 [2]: 22 µM (active)
- AC50 [3]: 50 µM (active)

SMILES: CC(C)(C)OOC(C)(C)CCC(C)(C)OOC(C)(C)C
- outcome [2]: inactive

SMILES: ClCCOCCCl
- outcome [1]: inactive
- outcome [3]: inactive

SMILES: [Cl-].[Cl-].[Hg+2]
- AC50 [1]: 4.59 µM (active)
- AC50 [2]: 5.66 µM (active)
- AC50 [3]: 16.9 µM (active)

SMILES: CC(C)(OOC(C)(C)c1ccccc1)c1ccccc1
- AC50 [1]: 17.2 µM (active)
- AC50 [2]: 24.5 µM (active)
- AC50 [3]: 77.1 µM (active)
- outcome [4]: inactive

SMILES: Cc1ccc(N)c(N)c1
- AC50 [2]: 50 µM (active)
- AC50 [3]: 6.06 µM (active)

SMILES: Nc1ccc(Cl)cc1N
- AC50 [2]: 50 µM (active)
- outcome [3]: inactive
- outcome [4]: inactive

SMILES: CCC(C)c1ccc(O)cc1 (stereo not given)
- AC50 [1]: 50 µM (active)
- AC50 [2]: 61.6 µM (active)
- AC50 [3]: 89.2 µM (active)

SMILES: Cc1cc(N=Nc2ccccc2C)ccc1N
- AC50 [1]: 66.1 µM (active)
- AC50 [2]: 42.2 µM (active)
- AC50 [3]: 50 µM (active)

SMILES: OCCCl
- outcome [3]: inactive

SMILES: COC(=O)c1ccccc1N
- outcome [3]: inactive

SMILES: CCCCCCCCOC(=O)c1ccc(C(=O)OCCCCCCCC)c(C(=O)OCCCCCCCC)c1
- outcome [1]: inactive
- outcome [2]: inactive
- outcome [3]: inactive

SMILES: CCCCC(CC)COC(=O)c1ccc(C(=O)OCC(CC)CCCC)c(C(=O)OCC(CC)CCCC)c1 (stereo not given)
- outcome [2]: inactive
- outcome [4]: inactive

SMILES: O=C(O)C1C2CCC(O2)C1C(=O)O (stereo not given)
- AC50 [2]: 35.4 µM (active)
- AC50 [3]: 21.9 µM (active)

SMILES: CC(O)CCO (stereo not given)
- outcome [1]: inactive
- outcome [2]: inactive
- outcome [3]: inactive

SMILES: O=[N+]([O-])C(Br)(CO)CO
- AC50 [1]: 29.5 µM (active)
- AC50 [2]: 39 µM (active)
- AC50 [3]: 32.7 µM (active)
- outcome [4]: inactive

SMILES: Nc1ccc([N+](=O)[O-])cc1
- AC50 [1]: 16.1 µM (active)
- AC50 [2]: 16.8 µM (active)
- AC50 [3]: 7.37 µM (active)

SMILES: c1ccc(N=Nc2ccccc2)cc1
- outcome [2]: inactive

SMILES: Clc1ccc(Cl)c(Cl)c1
- outcome [2]: inactive

SMILES: C=CCc1ccc2c(c1)OCO2
- outcome [1]: inactive
- outcome [2]: inactive
- outcome [3]: inactive

SMILES: Clc1ccccc1Cl
- outcome [2]: inactive
- outcome [3]: inactive

SMILES: O=P(OCCCl)(OCCCl)OCCCl
- outcome [3]: inactive

SMILES: CC(C)(C)OOC(=O)c1ccccc1
- outcome [1]: inactive
- outcome [2]: inactive
- outcome [3]: inactive

SMILES: CN(C)c1ccc(C(=O)c2ccc(N(C)C)cc2)cc1
- AC50 [1]: 9.27 µM (active)
- AC50 [2]: 9.62 µM (active)
- AC50 [3]: 1.51 µM (active)

SMILES: Oc1ccc2ccc3cccc4ccc1c2c34
- AC50 [1]: 83.3 µM (active)
- AC50 [2]: 74.6 µM (active)
- AC50 [3]: 79.6 µM (active)
